An excerpt weighted towards active compounds, which were near 1.2% of everything screened.
RGS12 GoLoco inh = RGS12 GoLoco-Gai1 interaction inhibition; Potency, µM (doses to about 61.6 µM), usual class: inhibitors; Gai1:RGS12 GoLoco peptide FP, rhodamine, 10 min; hit rate 0.44% among 230,000; active = well fitted inhibition curve with a large enough effect, not every such curve was filed as active; inactive = no such curve, though single readings can be large or run the other way; also: nearly all actives have a fitted effect of over 30% in size
Target sequence (P63096 whole entry, looked up): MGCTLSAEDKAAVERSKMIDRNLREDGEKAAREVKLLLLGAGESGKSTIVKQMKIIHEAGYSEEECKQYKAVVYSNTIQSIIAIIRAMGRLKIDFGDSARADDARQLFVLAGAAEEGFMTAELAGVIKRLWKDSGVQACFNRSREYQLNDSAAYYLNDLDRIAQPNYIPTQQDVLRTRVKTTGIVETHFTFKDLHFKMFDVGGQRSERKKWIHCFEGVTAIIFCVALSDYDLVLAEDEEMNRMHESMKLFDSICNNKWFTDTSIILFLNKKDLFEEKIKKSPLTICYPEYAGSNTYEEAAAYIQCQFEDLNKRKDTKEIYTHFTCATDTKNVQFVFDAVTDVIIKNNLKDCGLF
Anesthetic bind = binds horse apoferritin like a general anesthetic; apoferritin/1-aminoanthracene competitive binding, fluorescence; Potency, µM (series often up to 77.5 µM), most hits filed as inhibitors; AID 485281; P02791; hit rate 0.074% among 350,000; also: nearly all actives have a fitted effect of over 20% in size
Target sequence (P02791 2-175 limits assumed): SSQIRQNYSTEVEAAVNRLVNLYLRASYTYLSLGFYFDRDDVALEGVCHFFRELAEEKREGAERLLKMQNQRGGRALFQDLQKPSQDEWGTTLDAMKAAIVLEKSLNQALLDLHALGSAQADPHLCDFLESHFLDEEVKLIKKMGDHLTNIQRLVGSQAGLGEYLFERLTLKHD
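Horse-spleen apoferritin (10 uM) was mixed with 50% saturated 1-aminoanthracene in PBS, exposed to compounds for 10 min at room temperature, and read for fluorescence (ex 380 nm, em 535 nm). Competitive displacement was fitted with a four-parameter Hill equation.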
BRCA1 expr up = activators of BRCA1 expression. MCF7-BRCA1-FFLuc reporter, luminescence, 48 h; response scale: scaled: vehicle 0%, 10 µM genistein 100%. Potency, µM (doses to about 46.1 µM), actives largely listed as activators. hit rate 1.1% among 380,000. AID 624202; also: nearly all actives have a fitted effect of over 80% in size
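MCF7 cells carrying a BRCA1-firefly luciferase reporter (2000 cells/well, phenol-red free MEM) were attached for 2 h at 37 °C, then given compounds for 48 h. Luminescence was read 15 min after luciferase reagent; activity normalized to genistein (10 microM) and DMSO.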
ERG-DNA inh = inhibitors of human ERG Ets domain-DNA interaction; P11308; fluorescence polarization, His-ERG Ets domain / labelled DNA; Potency, µM (series often up to 76.9 µM), actives largely listed as inhibitors; hit rate 0.028% among 370,000; active = well fitted inhibition curve with a large enough effect in the polarisation, with a control signal flat; inconclusive = small, poorly fitted or top-dose-only effect, or effect the other way, or a change in a side signal; inactive = no such curve, though single readings can be large or run the other way; the % refers to the polarisation;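 also: polarization taken with two DNA probes labelled with fluorescein and Texas red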
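His-tagged ERG Ets domain (1 uM in the protein solution; 300mM KCl, 50mM Tris-HCl, 1mM EDTA, 1mM DTT, pH 7.5) received compound, then a probe mix of 5 nM fluorescein-DNA and 100nM Texas-615-DNA. Fluorescence polarization was read for both dyes.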
Large screens that a line does not name were inactive. Unless noted, calls follow the shape of the dose curve; as a rule, active = well fitted curve in the direction sought with a large enough effect; inconclusive = small, poorly fitted or top-dose-only effect, or another doubt; inactive = no such curve, though single readings can be large; an effect the other way counts as inactive or inconclusive.

CN=C1S/C(=C\c2ccc(O)c(OC)c2)C(=O)N1C	BRCA1 expr up 10µM (no result: RGS12 GoLoco inh, Anesthetic bind)
COC(=O)c1ccccc1OCc1cc(=O)oc2ccc(C)cc12	none (no result: RGS12 GoLoco inh, Anesthetic bind, ERG-DNA inh)
O=C(C[n+]1ccccc1Cl)c1ccc2ccccc2c1	none (no result: RGS12 GoLoco inh, Anesthetic bind, ERG-DNA inh)
O=C(COc1ccc(Cl)cc1Cl)Nc1ccc(Cl)cn1	BRCA1 expr up 11µM (no result: ERG-DNA inh)
COc1cc(CNc2ccc(O)cc2)cc(Br)c1OCc1ccccc1	Anesthetic bind inconclusive, ERG-DNA inh 40µM
Cc1ccc2oc(-c3ccc(C)c(NC(=O)COc4ccc(Cl)cc4)c3)nc2c1	none (no result: RGS12 GoLoco inh, Anesthetic bind, ERG-DNA inh)
Cc1ccc(C)c(N2CCN(C(=O)c3cc(C)nc4c3c(C)nn4-c3cccc(F)c3)CC2)c1	Anesthetic bind inconclusive (no result: RGS12 GoLoco inh, BRCA1 expr up)
CC1CCc2c(sc(NC(=O)C3=COCCO3)c2C(N)=O)C1 (stereo not given)	BRCA1 expr up 7.1µM (no result: RGS12 GoLoco inh, Anesthetic bind)
CC(Sc1ncnc2sc(-c3ccccc3)cc12)C(N)=O (stereo not given)	BRCA1 expr up 10µM (no result: RGS12 GoLoco inh)
Cc1ccc(NC(=O)C2=NNC(=O)CC2)cc1F	none
Fc1ccc2[nH]c3c(NCc4ccco4)ncnc3c2c1	none (no result: RGS12 GoLoco inh, Anesthetic bind, ERG-DNA inh)
CCc1ccc(CNc2nc3nc(C)c(Cc4ccccc4)c(=O)n3[nH]2)cc1	none (no result: RGS12 GoLoco inh, BRCA1 expr up)
CCCCCN(CCCCC)C(=O)[C@H](CCC(=O)O)NC(=O)[C@H](Cc1ccc(OP(=O)(O)O)cc1)NC(C)=O	none (no result: RGS12 GoLoco inh, BRCA1 expr up, ERG-DNA inh)
Clc1ccc(-c2csc3ncnc(Sc4nnnn4C4CC4)c23)cc1	none (no result: RGS12 GoLoco inh, Anesthetic bind, ERG-DNA inh)
CN(C)/C=N/c1sc2c(c1C#N)CCCC2	BRCA1 expr up inconclusive
COc1cc2nc(N3CCCN(C)CC3)nc(NC3CCOCC3)c2cc1OC	none (no result: RGS12 GoLoco inh, Anesthetic bind, ERG-DNA inh)
FC(F)Sc1ccc(Nc2ncnc3nc[nH]c23)cc1	BRCA1 expr up 3.55µM
COC(=O)c1cccc(Nc2c(-c3ccc(OC)cc3)nc3nc[nH]n23)c1	none (no result: RGS12 GoLoco inh, BRCA1 expr up)
CCC/C(=N\NC(=O)CNC(=O)c1ccc(Cl)cc1)c1ccccc1	Anesthetic bind 16µM
Cc1ccc(OCC(=O)Nc2ccc(C)c(F)c2)c([N+](=O)[O-])n1	BRCA1 expr up 6.3µM (no result: RGS12 GoLoco inh, Anesthetic bind)
C[N+]1(C2CCC3CCCC2C3O)CCCC1 (stereo not given)	RGS12 GoLoco inh 2.82µM
O=C(NC1CCc2ccccc21)c1cc(COc2ccc(F)cc2Cl)on1 (stereo not given)	Anesthetic bind inconclusive
Cc1ccc2oc(=O)c(/C=C(\O)c3cccs3)nc2c1	BRCA1 expr up inconclusive
Cn1nc(-c2ccccc2F)c2cc(C(=O)NCc3cccc(Cl)c3)sc21	none (no result: RGS12 GoLoco inh)
COc1cccc(NC(=O)Nc2cccc(C)n2)c1	BRCA1 expr up 13µM (no result: RGS12 GoLoco inh)
c1ccc(Nc2nc(NCc3ccco3)nc3nccnc23)cc1	none (no result: RGS12 GoLoco inh, Anesthetic bind, ERG-DNA inh)
Cc1ccc(NC(=O)/C(C#N)=C/c2cccs2)c(C)c1	BRCA1 expr up 3.98µM
C[C@H](NC(=O)CNC(=O)[C@@H](NC(=O)[C@H](Cc1ccccc1)NC(=O)CNC(=O)CNC(=O)[C@@H](N)Cc1ccccc1)[C@@H](C)O)C(=O)N[C@@H](CCCN=C(N)N)C(=O)N[C@@H](CCCCN)C(=O)N[C@@H](CO)C(=O)N[C@@H](C)C(=O)N[C@@H](CCCN=C(N)N)C(=O)N[C@H](CN)CCCCN	none (no result: BRCA1 expr up, ERG-DNA inh)
Cc1cccc2[nH]c(-c3ccc(NC(=O)c4ccco4)cc3)nc12	BRCA1 expr up 1.8µM
O=C(NC1CCc2ccccc21)c1cc(COc2cncc(Cl)c2)on1 (stereo not given)	Anesthetic bind 44.7µM (no result: RGS12 GoLoco inh)
COc1ccc(Nc2ccc([N+](=O)[O-])cn2)cc1	BRCA1 expr up inconclusive (no result: RGS12 GoLoco inh)
CCn1nc(-c2ccccc2C)nc2c(=O)n(C)c(=O)nc1-2	none (no result: RGS12 GoLoco inh, Anesthetic bind, ERG-DNA inh)
COc1ccc2nc(NC(=O)Nc3ccccc3OC)sc2c1	BRCA1 expr up inconclusive (no result: RGS12 GoLoco inh)
Cc1c(C)c2ccc(OCC(=O)c3ccccc3)cc2oc1=O	BRCA1 expr up 6.3µM (no result: RGS12 GoLoco inh)
COc1cccc(NC(=O)Nc2cc(C(=O)O)ccc2C)c1	none
CC(C)(C)c1ccc(NC(=O)CC2(C(F)(F)F)OCCO2)cc1	Anesthetic bind inconclusive, BRCA1 expr up 3.5µM (no result: ERG-DNA inh)
CC(C)c1ccc(NC(=O)C2=NNC(=O)CC2)cc1	BRCA1 expr up 2.24µM
COC(=O)c1ccc(COC(=O)c2ccc(N(C)C)cc2)cc1	BRCA1 expr up 5.01µM (no result: ERG-DNA inh)
CCOC(=O)c1ccc(N/C=C\C(=O)c2cccc(OC)c2)cc1	BRCA1 expr up 3.5µM
C=CCN1c2ccccc2[C@]23C[C@@H](C(=O)OC)N(S(=O)(=O)c4ccc(Br)cc4)C2=NC(C(=O)OC)=C(C(=O)OC)[C@H]13	none (no result: Anesthetic bind, BRCA1 expr up, ERG-DNA inh)
NS(=O)(=O)c1cccnc1Nc1ccc(Cl)c(Cl)c1	Anesthetic bind 8.91µM
O=C(/C=C/c1ccc2c(c1)OCCO2)c1ccccc1	BRCA1 expr up 7.1µM
O=C(Nc1ccc(-c2cnco2)cc1)c1ccccc1	BRCA1 expr up 2.82µM
Cc1nc2c(c3c1[nH]c1ccccc13)C(=O)CC(C)(C)C2	none
